The results in this text go back to PubChem BioAssay AID504834 (National Center for Advancing Translational Sciences (NCATS), 2011).

About 22,000 (6.9%) of roughly 320,000 compounds were called active. Roughly 27% stayed inconclusive and do not appear here. What follows is part of a selection rich in actives, with near analogues and random picks from the rest. A number with no mark means an inactive call. The call rests on the fitted dose curve; in most records, active means well fitted inhibition curve with a large enough effect; inconclusive means small, poorly fitted or top-dose-only effect, or another doubt; inactive means no such curve, though single readings can be large or run the other way.
On the % scale 0 is the no-effect control and ±100 the full control effect; potency means the concentration at half of the fitted maximal effect.

The assay can be described thus: Primary qHTS for delayed death inhibitors of the malarial parasite plastid, 96 hour incubation. The conditions noted are these: P. falciparum luciferase reporter growth; series mostly up to 28.7 µM; activity change, negative = inhibition: at the top concentration. The method, boiled down:
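Two parasite generations (96 h, 37 C, 5% CO2) of compound exposure in infected erythrocytes (0.05% parasitemia, 2% hematocrit). Luciferase-reporter P. falciparum; decreased luminescence indicates inhibited growth, aimed at apicoplast-acting delayed death.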
For orientation: qHTS replaces the single test concentration by a dilution series.
Consider `CCC(C)[C@H]1COCCS(=O)(=O)N1Cc1ccc(C)cc1` (stereo partly drawn), for which the “activity change, negative = inhibition” value is 84.1%.
Still for that read-out and setting: the figure for `CCCOc1ccc(Cc2c(O)nc(N)[nH]c2=O)cc1C` is -17.1%; for `C=CCN1C(=O)C(O)(CC(=O)c2ccccn2)c2ccccc21` (stereo not drawn) it is -40.1%; for `COc1ccc(C(CNCC(=O)Nc2ccccc2F)N(C)C)cc1` (stereo not drawn) it is 24.6%.
On to `COc1ccc(C(O)(C2CCCCC2)C(CN2CCCC2)c2ccccc2)cc1` (stereo not drawn), for which the “activity change, negative = inhibition” value is -22.6%.
The same measure, in the same setting: the figure for `CC(=O)Nc1ccc(NC(=O)COc2ccc(-c3ccccc3)cc2)cc1` is -13.8%; for `COc1cc(OC)c(S(=O)(=O)Nc2ccccc2C(=O)O)cc1S(=O)(=O)Nc1ccccc1C(=O)O` it is -13.4%.
`CCCCN(CC(=O)Nc1cccc(S(=O)(=O)N2CCCC2)c1)Cc1nc2ccccc2c(=O)[nH]1`: the Potency was 5.86 µM (active).
As to `COC(=O)COc1ccc2c(=O)c(Oc3ccccc3Br)coc2c1`, the “activity change, negative = inhibition” value was 0.781%.
On the same count and under the same terms, the result for `O=S(=O)(c1ccc2c(c1)OCCO2)N1CCc2ccccc21` reads 0%.
Regarding `CCCCCCCC(=O)OC(CN1CCCCCC1)CN1CCCC1=O` (stereo not drawn), the “activity change, negative = inhibition” value was 47.3%.
Same read-out and setting: the result for `COc1ccc(S(=O)(=O)Nc2ccccc2C(=O)N2CCCC2)cc1C` reads 2.67%; that for `O=C(c1ccc(Oc2ccc(Cl)cc2)c([N+](=O)[O-])c1)N1CCCC1`, -13.7%; that for `CC1CN(C(=O)COC(=O)c2cccc(NS(=O)(=O)c3ccccc3)c2)CC(C)O1` (stereo not drawn), -10.8%.
As for `COC(c1ccccc1)(c1ccccc1)C(Oc1nc(C)cc(C)n1)C(=O)O` (stereo not drawn), the “activity change, negative = inhibition” value is -23.8%.
As for `O=C(Nc1ccccc1)N1CCC(C(=O)N2CCN(Cc3ccccc3)CC2)CC1`, the “activity change, negative = inhibition” value is -19.7%.
Same read-out and setting: the figure for `O=C(N/N=C\c1cc2c(cc1Cl)OCO2)c1ccc(Br)s1` is 19%; for `CC(C)Nc1nnc(SC(C)C(=O)N(C)C2CCCCC2)s1` (stereo not drawn) it is -6.33%; for `COC(=O)C1(O)CC(C(C)C)=NN1C(=O)c1ccc(Cl)cc1` (stereo not drawn) it is 14.7%.
Take `Cc1nnc(SC(C)C(=O)Nc2ccc(S(=O)(=O)NC3CCCCC3)cc2)s1` (stereo not drawn): the “activity change, negative = inhibition” value is -8.76%.
On the same count and under the same terms, the figure for `O=C(Nc1ccc(O)cc1)c1ccccc1O` is 28.8%; for `C[C@H](NC(=O)c1nc[nH]c1C(=O)NCC(=O)OC(C)(C)C)C(=O)OCc1ccccc1` it is 63%.
For `COc1cc2c(cc1OC)C(c1ccc(C)o1)CC(=O)N2` (stereo not drawn), the Potency was 13.1 µM (active).
For the molecule `O=C(CSc1c2c(nc3ccc(Cl)cc13)CCCC2)NCc1ccco1`, the Potency is 9.28 µM (active).
With `COc1cccc(/C=C/C(=O)OCC(=O)N2CCCc3ccccc32)c1`, the “activity change, negative = inhibition” value was -2.45%.
On the same count and under the same terms, the result for `CC[C@H](C)C(=O)N[C@H]1CCCN1C(=O)/C=C/c1ccccc1` reads 41%; that for `CCOc1ccc(OCC)c(NC(=O)C2CCN(S(=O)(=O)c3c(C)noc3C)CC2)c1`, -12.7%.
Same read-out and setting: the figure for `CCc1nc(SCC(=O)NNC(=O)c2ccc(C)cc2)c2ccccc2n1` is 16.4%.
With `Clc1ccc(-c2csc(-c3ccncc3)n2)cc1`, the Potency was 0.185 µM (active).
On the same count and under the same terms, the figure for `CCC1(c2ccccc2)C(=O)NC(=O)N(C)C1=O` (stereo not drawn) is 15.1 µM (active).
Turning to `O=S(=O)(NC1CCCCC1N1CCCCC1)c1ccc(Cl)cc1` (stereo not drawn), the “activity change, negative = inhibition” value is 2.85%.
Turning to `COc1ccc(-c2nn3c(-c4ccccc4)nnc3s2)cc1OC`, the “activity change, negative = inhibition” value is 96.6%.
The same measure, in the same setting: the figure for `COc1ccc(C(C(=O)NC(C)(C)C)N(C(=O)Cn2nnc3ccccc32)c2ccc(C(C)=O)cc2)cc1O` (stereo not drawn) is -0.944%.
On to `O=C(Cn1c(-c2ccccn2)nc2ccccc21)NCCN1CCOCC1`, for which the “activity change, negative = inhibition” value was -0.622%.
Still for that read-out and setting: the result for `COc1ccc(C23NCCN2C(=O)c2ccccc23)cc1` (stereo not drawn) reads 22.2%; that for `COc1ccc(NC(=O)CN2C(=O)CSc3ccc(S(=O)(=O)N4CCC(C)CC4)cc32)cc1`, 13.9%.
Take `COc1ccc(NC(=O)c2cc(-c3cc(OC)c(OC)c(OC)c3)nc3ccccc23)c(OC)c1`: the Potency was 2.62 µM (active).
As to `O=C(O)C1C2C=CC(C2)C1C(=O)NCc1ccccc1` (stereo not drawn), the “activity change, negative = inhibition” value is 72.4%.
For `S=C(NNC(=S)NC1CC2C=CC1C2)NC1CC2C=CC1C2` (stereo not drawn), the Potency was 9.28 µM (active).
As for `CCCCC(=O)Nc1ccc(C(=O)Nc2cc(C(F)(F)F)ccc2Cl)cc1`, the “activity change, negative = inhibition” value was -15.4%.
Same read-out and setting: the figure for `Cc1cc(C)cc(NC(=O)COc2coc(CN3CCN(c4ccccc4)CC3)cc2=O)c1` is -27.2%.
For `O=C(Nc1ccc2c(c1)OCO2)C1CC1(Cl)Cl` (stereo not drawn), the “activity change, negative = inhibition” value was 161%.
Still for that read-out and setting: the result for `Cc1cc(Br)ccc1NC(=S)NC1CCCC1` reads -23.9%.
Consider `Cn1c(=O)cc(SCC(=O)N2CCN(C(=O)c3ccco3)CC2)c2ccccc21`, for which the “activity change, negative = inhibition” value was -22%.
As for `CCOC(=O)c1cccnc1NC(=O)c1ccncc1`, the “activity change, negative = inhibition” value was 18.8%.
As to `C/C(=N\NC(=O)c1ccc2ccccc2c1)c1cccnc1`, the “activity change, negative = inhibition” value was 18.6%.
Same read-out and setting: the result for `Cc1cc(NC(=O)CSc2nc(=O)cc(N)n2-c2ccc(F)cc2)no1` reads -15.9%; that for `O=C(NC1CCCCCCC1)c1cccs1`, 23.4%.
Take `Cc1ccc(N2C(=O)C3C4C=CC(CC4)C3C2=O)cc1Cl` (stereo not drawn): the Potency is 3.7 µM (active).
As for `CCOC(=O)c1ccc(N2C(=O)CC(N3CC(C)OC(C)C3)C2=O)cc1` (stereo not drawn), the “activity change, negative = inhibition” value is 7.59%.
For the molecule `Cc1ccc(S(=O)(=O)N2CCCC2C(=O)NCc2ccco2)cc1` (stereo not drawn), the activity change, negative = inhibition is -13.6% [at 5.75 µM].
With `CC1CCN(C(=O)c2ccc(S(=O)(=O)Cc3cc(F)ccc3F)c([N+](=O)[O-])c2)CC1`, the Potency is 10.4 µM (active).
For `Cc1cccc(NC(=O)CSc2nnc(CCNC(=O)OC(C)(C)C)o2)c1C`, the “activity change, negative = inhibition” value is 0.64%.
Same read-out and setting: the result for `CC(=O)c1ccc(S(=O)(=O)NC2CC(=O)N(c3ccc4c(c3)OCCO4)C2)cc1` (stereo not drawn) reads -18.6%; that for `COCCN1C(=O)N[C@@H](c2ccccc2)C(C(=O)OC)=C1C`, -11.4%.
Still for that read-out and setting: the figure for `COc1ccc(Nc2ccc([N+](=O)[O-])cn2)cn1` is 5.89%.
With `CCOc1ccc2[nH]c(C(=O)N/N=C/c3cccc(OC)c3OC)cc2c1`, the “activity change, negative = inhibition” value was 17.8%.
Regarding `CCOC(=O)CC1COCCN1C(=O)c1cc(COc2ccc(F)c(F)c2)on1` (stereo not drawn), the “activity change, negative = inhibition” value is 16.8%.
Same read-out and setting: the result for `N#Cc1ccc(Oc2cc(C(F)(F)F)nc(-c3ccccn3)n2)cc1` reads 115%; that for `C=C(C)c1cccc(C(C)(C)NC(=O)NC2CCCC2)c1`, -11.6%; that for `O=C(CS(=O)(=O)c1ccccc1)Nc1ccc(S(=O)(=O)Nc2ccccn2)cc1`, 14.6%.
As to `COc1cccc(-n2nc(C(=O)N3CCN(Cc4ccccc4)CC3)c3ccccc3c2=O)c1`, the Potency is 5.22 µM (active).
Consider `O=C(N/N=C/c1cc2c(cc1Br)OCO2)C1COc2ccccc2O1` (stereo not drawn), for which the Potency is 7.38 µM (active).
For `Cc1ccc(N(C)C(=O)Oc2cccc3ccc(C)nc23)cc1`, the Potency was 0.104 µM (active).
With `CC(Cc1cccs1)N(Cc1ccc(Cl)cc1)C(=O)c1ccncc1` (stereo not drawn), the Potency is 13.1 µM (active).
`Cc1ccc(C)c(S(=O)(=O)Nc2cccc(-n3cnnn3)c2)c1`: the “activity change, negative = inhibition” value is 1.62%.
On the same count and under the same terms, the result for `COc1ccc(C(=O)NCC2CCCN2S(=O)(=O)c2cccs2)cc1OC` (stereo not drawn) reads -4.53%.
`CCOc1ccc(NC(=O)CN(C)C(=O)CSc2ccccc2)cc1OCC`: the “activity change, negative = inhibition” value was 17.1%.
In the case of `COc1cccc(CNC(=O)c2nnn(CC(=O)Nc3cc(C)ccc3C)c2N)c1`, the Potency is 11.7 µM (active).
`COc1cccc(CNC(=O)c2nnn(CC(=O)Nc3cc(Cl)ccc3C)c2N)c1`: the Potency is 3.7 µM (active).
With `CCCOc1cccc(C(=O)NCCCNC(=O)c2cccnc2)c1`, the “activity change, negative = inhibition” value is 95.6%.
Same read-out and setting: the result for `CCOC(=O)C1CCN(S(=O)(=O)c2c(C)noc2C)CC1` reads 13.3%; that for `COc1ccc(S(=O)(=O)NC(C)C(=O)NCc2ccncc2)cc1Cl` (stereo not drawn), -22.5%.
Still for that read-out and setting: the figure for `COc1cc2cc(C(=O)N/N=C/c3cccc(OC)c3OC)[nH]c2cc1OC` is -29.6%; for `CN(C)CCCN1C(=O)CSC1c1ccc([N+](=O)[O-])cc1` (stereo not drawn) it is 23.9%.
On the same count and under the same terms, the figure for `CCCn1nnnc1NCc1ccc(OC)cc1` is 21.1%.
Regarding `CCOc1ccccc1NC(=O)Cc1cccs1`, the “activity change, negative = inhibition” value was 341%.
Still for that read-out and setting: the figure for `O=C(COC(=O)CCOc1ccccc1)Nc1cc(S(=O)(=O)N2CCCCC2)ccc1Cl` is 12.7%; for `COc1ccccc1NC(=O)CSc1nc2sc(C)c(C)c2c(=O)n1Cc1ccco1` it is 19.6%; for `CS(=O)(=O)c1ccc(Cl)c(NC(=O)COC(=O)c2cccc(S(=O)(=O)N3CCCC3)c2)c1` it is 36%.
Still for that read-out and setting: the result for `Cc1nnc2n1N=C(c1ccc3c(c1)NC(=O)CO3)CS2` reads -25.6%; that for `O=C1NC(c2cccc(Cl)c2)Nc2ccccc21` (stereo not drawn), 18.4%.
Same read-out and setting: the figure for `CN1CCN(c2ncc3c(n2)CC(c2ccccc2F)CC3=O)CC1` (stereo not drawn) is 40.8%; for `CNC(=O)c1sc(Nc2ccc(OCc3ccccc3)cc2)nc1C` it is 1.4%.
For the molecule `COC(=O)C1=C(c2ccc(Cl)c(C(F)(F)F)c2)C[C@@H]2CC[C@H]1N2C(=O)NC1CC1`, the Potency was 5.86 µM (active).
Take `Cc1ccc(C)c(N2CCN(C(=O)CCCn3c(=O)c4cccn4c4cccnc43)CC2)c1`: the Potency was 13.1 µM (active).
With `Cc1cc(C(F)F)nn1CC(=O)NC1CCCCCC1`, the “activity change, negative = inhibition” value is -19.5%.
Same read-out and setting: the figure for `Cc1nc(-c2ccc(F)cc2)c(CC(=O)N(C)CC(=O)Nc2c(C)cccc2C)s1` is -26.7%.
Regarding `O=S(=O)(NCCc1ccccc1)c1ccccc1`, the “activity change, negative = inhibition” value was 38.7%.
Turning to `COc1ccc(C(=O)CN2C(=O)NC3(CCc4ccccc43)C2=O)c(OC)c1` (stereo not drawn), the “activity change, negative = inhibition” value is -18.2%.
On the same count and under the same terms, the figure for `COC(=O)c1ccc(CNC(=O)C2CCC(=O)N(Cc3cccc(F)c3)C2)cc1` (stereo not drawn) is 26%; for `CC(C)c1ccc(S(=O)(=O)NC2CCCC2)cc1` it is 53.9%.
For the molecule `CCCC(O)(c1ccc(OC)cc1)C(CN(C)C)c1ccccc1` (stereo not drawn), the Potency was 14.7 µM (active).
`O=S1(=O)CCN(Cc2ccccc2Cl)CC1`: the “activity change, negative = inhibition” value was 2.72%.
As for `COc1cc(C(c2c(NC(=O)c3ccco3)sc(C)c2C)N2CCOCC2)cc(OC)c1OC` (stereo not drawn), the Potency was 3.7 µM (active).
`NS(=O)(=O)c1cccc(NC(=O)CSc2nc3ccccc3n2-c2ccccc2)c1`: the “activity change, negative = inhibition” value is -21%.
The same measure, in the same setting: the result for `CCc1nc2sc3c(Cl)ncnc3c2c2c1CCCC2` reads 16.4%.
Still for that read-out and setting: the figure for `O=C(CC1(O)C(=O)N(CN2CCOCC2)c2ccccc21)c1ccccc1` (stereo not drawn) is -18.4%; for `CCOc1ccc(-n2c(SCC(=O)NC3CCS(=O)(=O)C3)nnc2-c2cccnc2)cc1` (stereo not drawn) it is 10.7%.
As for `CCN1CCC2(CCN(Cc3cn[nH]c3-c3ccc(OC)c(F)c3)C2)C1` (stereo not drawn), the Potency is 10.4 µM (active).
On to `COc1ccc(C2(C)ON(c3ccccc3C(F)(F)F)C2=O)cc1` (stereo not drawn), for which the Potency was 2.62 µM (active).
Regarding `COc1ccc(C2=NOC(Cn3nc(C(=O)NCc4ccc5c(c4)OCO5)cc3-c3ccccc3)C2)cc1` (stereo not drawn), the Potency was 10.4 µM (active).
Turning to `O=C(NC1CCN(Cc2ccccc2)CC1)c1c(F)cccc1F`, the “activity change, negative = inhibition” value is 84.5%.
